Whole data set: some 110,000 compounds, median “z-score” near -0.1, cut for the highest 2% near 2. Shown is part of a subset that was picked to be rich in the highest values. Calls of active or inactive are those of the source.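 The calls were made as follows: active = z-score in the third read window above 3 or below -3; inactive = the rest.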
molecular target: Metabotropic glutamate receptor 8 (Rattus norvegicus) (UniProt P70579); test: mGluR8 Gi/Go-coupled signaling modulation – cell-based, rat, thallium flux, HTS, primary screen (AID 488969); settings: HEK293 rat mGluR8, GIRK (G protein-gated inwardly rectifying potassium channel) thallium flux, FluoZin2; at 10 µM; stronger effect = higher value; submaximal glutamate (EC20) added with thallium
Sequence (P70579 whole entry, looked up): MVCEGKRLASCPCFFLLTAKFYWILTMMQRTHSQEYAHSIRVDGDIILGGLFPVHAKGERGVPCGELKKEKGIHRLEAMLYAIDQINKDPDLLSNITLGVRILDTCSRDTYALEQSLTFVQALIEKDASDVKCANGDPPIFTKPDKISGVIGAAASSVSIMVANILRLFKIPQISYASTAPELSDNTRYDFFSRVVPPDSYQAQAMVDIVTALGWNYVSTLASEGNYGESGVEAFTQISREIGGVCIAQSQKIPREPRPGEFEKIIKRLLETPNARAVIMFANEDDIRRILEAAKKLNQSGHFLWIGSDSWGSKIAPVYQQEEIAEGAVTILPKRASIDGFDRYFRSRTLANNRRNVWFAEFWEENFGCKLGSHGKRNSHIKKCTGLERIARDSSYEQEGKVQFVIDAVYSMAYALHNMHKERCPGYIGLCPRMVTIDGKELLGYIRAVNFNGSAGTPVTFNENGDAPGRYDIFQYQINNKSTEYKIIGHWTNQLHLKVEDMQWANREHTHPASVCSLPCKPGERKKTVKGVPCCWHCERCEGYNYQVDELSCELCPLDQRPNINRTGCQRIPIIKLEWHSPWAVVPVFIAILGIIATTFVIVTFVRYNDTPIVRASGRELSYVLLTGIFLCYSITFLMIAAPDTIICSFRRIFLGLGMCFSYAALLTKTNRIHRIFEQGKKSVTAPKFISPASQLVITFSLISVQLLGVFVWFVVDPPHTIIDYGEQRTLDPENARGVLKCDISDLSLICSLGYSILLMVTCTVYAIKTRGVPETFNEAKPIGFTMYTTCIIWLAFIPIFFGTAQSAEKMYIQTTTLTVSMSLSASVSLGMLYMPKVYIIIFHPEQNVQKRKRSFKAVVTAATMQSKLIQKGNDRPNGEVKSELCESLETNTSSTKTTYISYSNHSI

Going from `COc1ccc(CNC(=O)C2CCN(c3nccs3)CC2)cc1` to `COc1ccc(CNC(=O)COC(=O)CCC2CCCCC2)cc1`, the z-score falls from -0.318 to -0.328.

Going from `Cc1cc(NC(=O)CSc2nnc(-c3cccs3)n2N)no1` to `Cc1ccc(-n2c(SCC(N)=O)nnc2-c2ccccn2)cc1C`, the z-score rises from -0.647 to 0.0328.

Going from `COc1ccc2nc(SC(C(=O)c3ccccc3)c3ccccc3)nc(C)c2c1` (configuration not stated) to `COc1cccc(N=Cc2c(O)n(-c3cccc(C)n3)c(=O)c3ccccc23)c1`, the z-score falls from 0.574 to -0.226.

Compared with `CC(=O)c1cccc(S(=O)(=O)NCC2CCCCC2)c1`, `O=C(CN1CCCCC1)Nc1cccc(Cl)c1Cl` is lower in z-score: 0.0227 for the first, -0.108 for the second.

First: COC(=O)/C(=C/Nc1cccc2ccccc12)[N+](=O)[O-]
Second: CCOC(=O)c1ccccc1Nc1cn(C(C)=O)c2ccccc12
The z-score of the first is lower: -0.204 for the first, 2.73 for the second.

Compared with `COC(=O)c1sccc1-c1ccc(/C=N/OCc2c(Cl)cccc2Cl)o1`, `CCOC(=O)C1=C(c2ccccc2)OC(N)=C(C#N)C1c1cccs1` (configuration not stated) is higher in z-score: -0.187 for the first, 0.288 for the second.

First: Cc1ccc(-c2c(C)n([O-])c3c([n+]2=O)CCCCC3)o1
Second: CCC(C)c1ccccc1NC(=O)COC(=O)c1ccc2[nH]c3c(c2c1)CCCC3 (configuration not stated)
The z-score of the first is lower: -0.48 for the first, -0.0793 for the second.

Compared with `CC(C)Sc1nc(C(F)(F)F)cc(=O)n1-c1ccccc1`, `O=C(CSc1nc(-c2ccccc2)cc(C(F)(F)F)n1)NCCN1CCOCC1` is higher in z-score: 0.426 for the first, 2.92 for the second.

First: COc1cc(-n2c(=O)c3ccccc3n(Cc3ccccc3)c2=O)cc(OC)c1OC
Second: CC(=O)Oc1c(C(=O)c2nnc(C)o2)c(=O)n(Cc2ccccc2)c2ccccc12
The z-score of the first is lower: -0.047 for the first, 2.07 for the second.

First: CC(=O)Oc1c(C(=O)c2nnc(C)o2)c(=O)n(C)c2ccccc12
Second: CC(=O)n1cc(Nc2ccccc2C(=O)O)c2ccccc21
The z-score of the first is higher: -0.074 for the first, -1.18 for the second.

Compared with `CCc1ccc(NC(=O)N(CCCOC(C)C)C2CCN(C(C)=O)CC2)cc1`, `CCOC(=O)C(CCCOc1cccc(CC)c1)C(=O)OCC` is lower in z-score: 0.807 for the first, 0.094 for the second.

Compared with `O=C(Nc1nccs1)c1ccc2nccnc2c1`, `CC(C)(C)NC(=O)c1ccc2nccnc2c1` is higher in z-score: 0.133 for the first, 0.232 for the second.

Going from `O=C(CCC(=O)OCC(=O)c1ccc(Cl)cc1Cl)Nc1cccc2cccnc12` to `O=C(CCC(=O)Nc1ccccc1)NNC(=O)COc1ccccc1`, the z-score falls from 0.0344 to -0.00186.

Compared with `O=C(NCc1ccco1)C(c1ccc(F)cc1)N(CC1CCCO1)C(=O)Cn1nnc2ccccc21` (configuration not stated), `O=C(CSc1nnc(-c2ccccc2)n1Cc1ccco1)Nc1ccc(S(=O)(=O)N2CCCC2)cc1` is lower in z-score: -0.299 for the first, -1.61 for the second.

First: CCOC(=O)c1nnn(CC(=O)N2N=C(c3cc(C)ccc3C)CC2c2ccc(OC)cc2)c1C(=O)OCC (configuration not stated)
Second: CCOC(=O)/C(=C/c1ccc(OC)cc1)NC(=O)c1ccco1
The z-score of the first is lower: -0.378 for the first, -0.186 for the second.

Going from `COc1ccc(/C(N)=N/OC(=O)Oc2ccccc2)cc1OC` to `COc1ccc(C2C(C(=O)Nc3cccc(C)n3)c3ccccc3C(=O)N2C)cc1OC` (configuration not stated), the z-score rises from -0.183 to -0.119.

First: O=C(CSc1nc2cc(Cl)ccc2c(=O)n1Cc1ccco1)Nc1ccc(S(=O)(=O)N2CCOCC2)cc1
Second: COC(=O)c1ccc2c(=O)n(Cc3ccco3)c(SCC(=O)Nc3ccc(C)c(Cl)c3)nc2c1
The z-score of the first is higher: 2.05 for the first, 0.24 for the second.

Going from `CNS(=O)(=O)c1cc(C(=O)NCc2ccco2)ccc1Cl` to `Cc1ccc(C)c(NS(=O)(=O)c2cc(C(=O)NCc3ccco3)ccc2C)c1`, the z-score falls from 0.119 to -0.408.

Compared with `CCOc1ccc(NC(=S)N(CCCN2CCOCC2)Cc2cn(C)c3ccccc23)cc1`, `COc1ccc(NC(=O)c2nc[nH]c2C(=O)Nc2ccccc2C)cc1` is higher in z-score: -0.232 for the first, 0.48 for the second.

Going from `N=c1n(Cc2ccccc2)c2ccccc2n1CC(O)c1ccccc1` (configuration not stated) to `Cc1ccc(C(=O)N/C(=C\c2ccccc2)C(=O)OCc2ccccc2)cc1`, the z-score falls from 0.899 to -0.52.

First: CCC(C)c1ccccc1NC(=O)COC(=O)c1ccc2c(c1)S(=O)(=O)c1ccccc1C2=O (configuration not stated)
Second: CCc1cccc(CC)c1NC(=O)COC(=O)c1ccc2c(c1)S(=O)(=O)c1ccccc1C2=O
The z-score of the first is higher: 2.17 for the first, -0.326 for the second.

First: C=CCn1c(-c2cccc(OC)c2)n[nH]c1=S
Second: COc1ccc(/C(C)=C2/SC(=S)N(CCC(=O)O)C2=O)cc1
The z-score of the first is higher: -0.21 for the first, -0.343 for the second.

Compared with `CCCn1c(SCC(=O)Nc2nnc(-c3ccccc3)s2)nnc1-c1ccccn1`, `Cc1ccc(-n2c(SCC(N)=O)nnc2-c2ccccn2)cc1` is higher in z-score: -0.176 for the first, 2.09 for the second.

Compared with `CCOC(=O)C1=C(CSc2nc(-c3ccccc3)ccc2C#N)OC(N)=C(C#N)C1c1cccnc1` (configuration not stated), `CCOC(=O)C1=C(CSc2nc(-c3ccccc3)ccc2C#N)OC(N)=C(C#N)C1c1ccccc1` (configuration not stated) is higher in z-score: -0.107 for the first, 2.03 for the second.

Compared with `CCOC(=O)C1=C(CC)OC(N)=C(C#N)C1c1cccs1` (configuration not stated), `CCOC(=O)C1=C(CSc2nc(-c3ccccc3)ccc2C#N)OC(N)=C(C#N)C1c1ccc(OC)cc1` (configuration not stated) is higher in z-score: -0.237 for the first, 0.0604 for the second.

Going from `Cc1[nH]c2ccccc2c1/C=N/NC(=O)c1cc(-c2cccs2)[nH]n1` to `Cc1ccc(C)c(NC(=O)c2cnn3ccccc23)c1`, the z-score rises from -0.101 to -0.0235.

First: Cn1c(=O)[nH]c(=O)c2c1nc(NCCCn1ccnc1)n2Cc1ccc(F)cc1
Second: Cc1cccc2c(=O)cc(C)n(Cc3ccccc3)c12
The z-score of the first is higher: 0.613 for the first, -0.148 for the second.

Going from `Cc1cc(Nc2cccc([N+](=O)[O-])c2)n2c(nc3ccccc32)c1C#N` to `Cc1cccc(Oc2nc(-c3ccccc3)cc(C)c2S(C)(=O)=O)c1C`, the z-score rises from 0.0405 to 0.102.

Compared with `Cc1cccc(-n2c(O)c(C=Nc3c(C)n(C)n(-c4ccccc4)c3=O)c3ccccc3c2=O)n1`, `Cc1cccc(NC(=O)COC(=O)c2ccccc2-c2nc3ccccc3s2)c1C` is lower in z-score: -0.137 for the first, -0.272 for the second.

Going from `Cc1ccn2c(C(=O)N/N=C/c3ccc(CNC(=O)C(=O)Nc4ccc(C)c(C)c4)o3)c(C)nc2c1` to `Cc1ccccc1NC(=O)c1nc[nH]c1C(=O)NCc1ccccc1`, the z-score rises from 0.623 to 2.57.

First: CNC(=O)c1[nH]cnc1C(=O)Nc1ccccc1C
Second: CCOC(=O)c1ccccc1NC(=O)COC
The z-score of the first is higher: 0.825 for the first, -0.129 for the second.

Compared with `COc1ccc(-c2nc(C)ncc2-c2csc(C)n2)c(O)c1`, `Cc1ccc(C)c(-n2c(SCC(N)=O)nnc2-c2ccccn2)c1` is higher in z-score: -0.348 for the first, -0.142 for the second.

Compared with `CN1/C(=C/C(=O)c2ccc(Cl)cc2)Sc2cc3c(cc21)OCO3`, `Cc1ccccc1-c1nnn(CC(=O)N2CCN(S(=O)(=O)c3ccc(Cl)cc3)CC2)n1` is higher in z-score: -1.93 for the first, -0.031 for the second.

Going from `CC(C)CCN1C(=O)CCC1(C)C(=O)NC1CCCCCCC1` (configuration not stated) to `O=C(CC(c1ccco1)C1CCCCC1=O)c1ccccc1` (configuration not stated), the z-score falls from -0.383 to -0.656.

First: CCOC(=O)C1C(=O)C=C(c2cccc(NS(C)(=O)=O)c2)CC1c1ccco1 (configuration not stated)
Second: CCOC(=O)C1C(=O)C=C(c2ccc(NS(C)(=O)=O)cc2)CC1c1ccco1 (configuration not stated)
The z-score of the first is lower: -0.737 for the first, 2.57 for the second.

First: CCOC(=O)C1C(=O)C=C(c2ccc(C)cc2)CC1c1ccco1 (configuration not stated)
Second: CCOC(=O)Cn1c(C)cc(=O)c2cccc(C)c21
The z-score of the first is lower: -0.0925 for the first, -0.0778 for the second.

First: NNC(=O)C=C1CCN(c2ncc(C(F)(F)F)cc2Cl)CC1
Second: O=C(CSc1nc(-c2ccc(F)cc2)cc(C(F)(F)F)n1)NCCN1CCOCC1
The z-score of the first is lower: 0.00385 for the first, 0.00416 for the second.

First: CCOC(=O)C(CCOc1cccc(CC)c1)C(=O)OCC
Second: CCN(CC)CCCn1c(C)cc2c(c1=O)C(c1cccc(Cl)c1)C(C#N)=C(N)O2 (configuration not stated)
The z-score of the first is lower: -0.709 for the first, 2.38 for the second.

Going from `O=C(Nc1cccc(-c2nc3ccccc3s2)c1)c1cc(-n2cnnc2)ccc1Cl` to `COc1ccc(-c2csc(NC(=O)C3CCCCN3S(=O)(=O)c3ccccc3)n2)cc1` (configuration not stated), the z-score rises from -0.00826 to 1.82.

Going from `CC(C)Oc1ccc(C2CC(=O)N(c3ccccc3)C2=O)cc1` (configuration not stated) to `COc1ccc(N2C(=O)CC(c3ccc(OC(C)C)cc3)C2=O)cc1` (configuration not stated), the z-score falls from 2.33 to -0.209.

Compared with `CC(C)Oc1ccc(C2CC(=O)N(c3ccc(N(C)C)cc3)C2=O)cc1` (configuration not stated), `CCOc1ccc(N(CC(=O)NN=C2CCN(C)CC2)S(C)(=O)=O)cc1` is lower in z-score: -0.0638 for the first, -0.0704 for the second.

Going from `CC(Oc1ccccc1)C(=O)NC1CCN(Cc2ccccc2)CC1` (configuration not stated) to `O=C(CSc1ccccc1Cl)NC1CCCc2ccccc21` (configuration not stated), the z-score rises from -2.68 to -0.386.

Going from `C=CCSc1nnc(NC(=O)CSc2ccccn2)s1` to `O=C(COc1ccccc1)NCCc1cn2ccsc2n1`, the z-score rises from -0.421 to 0.183.

Going from `Cc1ccc(C)n1-c1ccc(N2CCOCC2)nc1` to `O=C(NCc1ccco1)C1CCN(c2ccc(N3CCOCC3)nn2)CC1`, the z-score rises from -0.064 to 0.321.

Going from `COc1ccc(-c2cc(C(F)(F)F)nc(SCC(=O)NCCN3CCOCC3)n2)cc1OC` to `COc1cc(CCN2C(=O)c3cccc4cccc(c34)C2=O)c(S(=O)(=O)NCCCO)cc1OC`, the z-score falls from 0.846 to 0.452.

Compared with `CCCCn1c(N)c(-c2nc3ccccc3s2)c2c([N+](=O)[O-])nn(C)c(=O)c21`, `CCN(CC)CCCn1c(C)cc2c(c1=O)C(c1ccccc1)C(C#N)=C(N)O2` (configuration not stated) is lower in z-score: 1.31 for the first, 0.538 for the second.

Compared with `Cn1c(=O)c2c(ncn2CC(=O)N/N=C/c2ccco2)n(C)c1=O`, `Cn1c(=O)c2c(ncn2CC(=O)N/N=C/c2ccc(Br)s2)n(C)c1=O` is higher in z-score: 1.59 for the first, 2.47 for the second.

First: Cn1c(=O)c2c(ncn2CC(=O)N/N=C/C(Br)=C/c2ccccc2)n(C)c1=O
Second: O=C(Cc1ccccc1)N/N=C/c1ccc(OC(=O)/C=C\c2ccco2)cc1
The z-score of the first is higher: 0.116 for the first, -0.0554 for the second.

Compared with `CCN(CC)CCCn1c(C)cc2c(c1=O)C(c1ccc(OC)c(OC)c1OC)C(C#N)=C(N)O2` (configuration not stated), `CCSc1ncnc2sc3c(c12)CCC3` is higher in z-score: -0.47 for the first, -0.0891 for the second.

Going from `O=S(=O)(/N=C(/Nc1ccc(F)c(F)c1F)c1ccccc1)c1ccccc1` to `O=C(NCc1ccc(Cl)cc1Cl)C(=O)N1CCCCC1`, the z-score rises from -0.125 to 0.112.

In the case of `CC(C#N)Sc1ncnc2sc3c(c12)CCC3` (configuration not stated), the z-score is reported as 0.00954.

`CC(C)(C)c1csc(NC(=O)c2ccc3nccnc3c2)n1` was tested, and the z-score was 5.29 (active).
In the case of `CCOC(=O)CC1=C(C(=O)OCC)C(c2cccs2)C(C#N)=C(N)O1` (configuration not stated), the z-score is reported as 3.6 (active).
In the case of `Cc1cccc(-n2c(O)c(/C=N/NC(=O)c3ccccc3Cl)c3ccccc3c2=O)n1`, the z-score is reported as 5.65 (active).
In the case of `CCOC(=O)C(CCCCOc1cccc(CC)c1)C(=O)OCC`, the z-score is reported as 3.18 (active).
With `Cc1cccc2c(=O)cc(C)n(CC(=O)N3CCCCC3)c12` the z-score was 3.39 (active).
For `Cc1cc(C)nc(Sc2ncnc3sc4c(c23)CCC4)n1`, the z-score was 5.12 (active).

From PubChem BioAssay AID488969 (Vanderbilt High Throughput Screening Facility, 2010)
